TTR transcr act: increases transthyretin transcription; SH-SY5Y TTR promoter Gaussia luciferase, luminescence; 100% = recombinant luciferase protein wells; activation, % at 16.7 µM; hit rate 1.3% among 92,000;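 active means activation above the mean of all tested compounds plus 3 SD, cut at about 9.5% in these data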;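 further: cells exposed to compounds for one day before reading; 0% = median of all test compound wells on the plate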
HuH7 TTR inh: decreases TTR transcription in HuH7 cells in activator counter-screen. shares compounds with TTR transcr act. HuH7 TTR promoter-Gaussia luciferase reporter, luminescence. inhibition, % at 16.7 µM. hit rate 4% among 1,100. AID 1117279;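 active means average inhibition above the solvent-only control wells' mean plus 3 SD, cut at about 15% in these data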;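 further: 0% = cells with DMSO only and 100% = cells with inhibitor control FD; inhibitors lower well luminescence so higher value means more inhibition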
TTR act confirm: confirmation of human transthyretin transcription activators | 1,100 tested, under 10 active | SHSY5Y TTR promoter Gaussia luciferase, luminescence; 100% = purified Lucia enzyme wells, no cells | shares compounds with TTR transcr act | activation, % at 16.7 µM;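 active means mean activation above a set limit taken from the earlier primary screen, cut at about 11% in these data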;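 further: 0% = DMSO-treated cells and 100% = recombinant Lucia luciferase without cells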
Active calls of the source: *. Shown is part of a subset that was picked to be rich in hits.

SMILES	TTR transcr act	others
Cc1c(Cl)cccc1NC(=O)CC1Oc2ccccc2NC1=O (stereo not drawn)	-1
O=S(=O)(NCCNc1nccc(C(F)(F)F)n1)c1ccccc1	9.8*	HuH7 TTR inh=-13;TTR act confirm=1
CCCn1nnnc1NCc1ccccc1F	0
CC(=O)Nc1ccc(C(=O)NCCN2CCOCC2)cc1	-1
CC1CCN(S(=O)(=O)c2ccc3c(c2)oc(=O)n3CC(=O)NCc2ccc3c(c2)OCO3)CC1	0
CCOC(=O)CCSc1nc(C)c2cc(C)c(C)cc2n1	15*	HuH7 TTR inh=-5;TTR act confirm=-2
CCOc1cc(C(=O)NCCCNC(=O)c2cc(OCC)c(OCC)c(OCC)c2)cc(OCC)c1OCC	12*	HuH7 TTR inh=-29;TTR act confirm=0
O=C(Cc1c[nH]c2ccccc12)Nc1nccs1	5
COc1ccc(C2=Nn3c(nnc3-c3ccccc3F)SC2)cc1OC1CCCC1	-7
CCOC(=O)C1C(=O)CC(C)(O)C(C(=O)OCC)C1c1ccc(Br)cc1 (stereo not drawn)	-1
COc1ccc(N2C(=O)CC(N3CCN(C(=O)c4ccco4)CC3)C2=O)cc1 (stereo not drawn)	-1
N#Cc1nc(COc2cccc(Cl)c2)oc1N1CCCC1	3
CCOc1cc(C(=O)NC(C)CC)cc(OCC)c1OCC (stereo not drawn)	-3
CCCOC1CCCN(C(=O)c2ccc(OC3CCN(C(=O)COC)CC3)cc2)C1 (stereo not drawn)	1
O=C(O)c1oc2ccc(Br)cc2c1-n1cccc1	2
O=C(O)c1ccc(NCc2nc3cc4ccccc4cc3[nH]2)cc1	3
CSc1ccc(S(=O)(=O)N2CCC(C(=O)NC3CC3)CC2)cc1	18*	HuH7 TTR inh=-18;TTR act confirm=1
C=CCc1cc(Cl)ccc1OCCCNCCO	5
O=S(=O)(c1ccc(SCCOc2ccc(Br)cc2)nc1)N1CCCC1	-2
COc1ccc(CN2CCC(C(=O)N3CCCC(C)C3)CC2)cc1OC (stereo not drawn)	1
CC(C)=CCN1CCN(Cc2ccoc2)CC1CCO (stereo not drawn)	-2
COc1ccc2c(c1)OCC(O)(c1ccccc1)C2=O (stereo not drawn)	38*	HuH7 TTR inh=-7;TTR act confirm=2
CCCNC(=O)Cn1c(-c2ccc(F)cc2)cc(C(=O)OCC)c1C	1
CCOc1cc(C2NC(=O)NC(C)=C2C(=O)OC(C)CC)cc(Br)c1O (stereo not drawn)	2
Cc1nn(Cc2ccccc2)c(Cl)c1C(=O)NCCc1ccc(Cl)cc1	-1
SMILES	TTR transcr act	others
Cc1nn(CC(=O)N(CC(C)C)C2CCS(=O)(=O)C2)c(C)c1[N+](=O)[O-] (stereo not drawn)	13*	HuH7 TTR inh=-15;TTR act confirm=-1
O=C(NCCSC1CCCCC1)c1ccccc1	4
Cc1nn(CC2CC2)c(=O)n1-c1ccc(F)cc1	2
Cc1cc[n+]2n1CC(O)C2 (stereo not drawn)	-1
Cc1cc(C)nc(NC(=O)c2ccc(Br)s2)n1	5
O=[n+]1c2c(n([O-])c3c1CCCC3)CCCC2	0
Cc1cccc(/C(N)=N/OC(=O)Cc2cccc3ccccc23)c1	2
O=C(NCc1ccccc1)c1ccc(CO)cc1	-1
C#CCOCCOCCOCCNc1nc(N2CCN(C(=O)Cn3cc(CCCCN)nn3)CC2)nc(N2CCN(C(=O)[C@H]([C@@H](C)CC)n3cc(CCCN=C(N)N)nn3)CC2)n1	-1
O=C(Cc1ccccc1)NN1C(=O)C2C3C=CC(C3)C2C1=O (stereo not drawn)	2
Cc1cc(C)n(CC2CC(=O)N(c3ccc(Cl)c(Cl)c3)C2=O)n1 (stereo not drawn)	12*	HuH7 TTR inh=-11;TTR act confirm=0
COc1cccc(OC)c1C(=O)NCCSC1CCCCC1	5
CC1(C)CC(=O)C(C=NCCN2CCN(C(=O)CCl)CC2)=C(O)C1	12*	HuH7 TTR inh=2;TTR act confirm=-2
COC(=O)C[C@@H]1CC[C@@H](NC(=O)C2CCC2)[C@@H](CO)O1	3
O=C(Nc1cccc(Cl)c1)c1ccc(S(=O)(=O)NCC2CCCO2)cc1 (stereo not drawn)	-3
O=C(ON=C1CCN(S(=O)(=O)c2ccccc2)CC1)c1ccc(F)cc1	0
Cc1ccc(-c2nn(-c3ccccc3)cc2NC(=O)c2ccccc2)cc1	13*	HuH7 TTR inh=1;TTR act confirm=-1
Cc1ccc(Nc2ncc3c(n2)CC(C)CC3=O)c(C)c1 (stereo not drawn)	0
O=C1NCCOC(=O)[C@H](Cc2ccc(F)cc2)C/C=C\C[C@@H]1CC(=O)N(CCO)Cc1ccccc1	-3
COc1ccc(C(=O)CN2CC(C)SC2=Nc2ccc(Cl)cc2)cc1 (stereo not drawn)	3
Cn1nc(C(=O)N2CCc3ccccc32)c2ccccc2c1=O	-1
CCCc1c(O)nc(SC2CC(=O)N(c3ccc(C)c(Cl)c3)C2=O)[nH]c1=O (stereo not drawn)	12*	HuH7 TTR inh=-6;TTR act confirm=0
O=C(Nc1ccccc1C(F)(F)F)OC1CC2CC1[C@H]1CCCCN1C2 (stereo partly drawn)	-2
Cc1ccc(CNc2nc(N)c([N+](=O)[O-])c(NCCO)n2)cc1	1
CCCOc1ccc(C(=O)OCC(=O)c2c(N)n(C)c(=O)n(C)c2=O)cc1OC	0
SMILES	TTR transcr act	others
CN(C)CC(=O)N1c2ccccc2Sc2ccc(Cl)cc21	2
COC(=O)CSc1ccc(C#N)c(SCC(=O)OC)c1	1
Cc1noc(C)c1COc1ccc(C(=O)N2CCC(C)CC2)cc1	2
O=C(Nc1ccc2c(c1)OCCO2)C1c2ccccc2OCC(=O)N1Cc1cccnc1 (stereo not drawn)	-1
O=C(CN1CCCC(O)C1)N1c2ccccc2Sc2ccc(C(F)(F)F)cc21 (stereo not drawn)	-3
CC(C)(C)C(=O)Nc1ccc(-c2cc3cc(Cl)ccc3o2)cc1	1
Cc1cc(C)n(CC(=O)c2ccccc2)c(=O)c1C#N	16*	HuH7 TTR inh=-7;TTR act confirm=0
Cc1cccc(NC(=O)c2ccc(N3CCCCC3)c([N+](=O)[O-])c2)n1	-1
O=C(NNC(=O)c1cccc(Br)c1)C(=O)N1CCCCC1	9.9*	HuH7 TTR inh=-13;TTR act confirm=0
Cc1coc2c(C)c3oc(=O)c4c(c3cc12)CCCC4	12*	HuH7 TTR inh=-6;TTR act confirm=0
COc1ccc(C2=CC(=O)C[C@H](c3ccc(F)cc3)C2)cc1F	-5
O=C(COc1ccc2ccccc2c1)NC1=NCCS1	-1
Cc1csc(SCC(=O)NC23CC4CC(CC(C4)C2)C3)n1	11*	HuH7 TTR inh=-7;TTR act confirm=1
O=C(Nc1ccc2oc(-c3ccncc3)nc2c1)c1ccc(Br)o1	10*	HuH7 TTR inh=-10;TTR act confirm=-1
COc1cc(NS(=O)(=O)c2ccc3[nH]c(=O)oc3c2)cc(OC)c1	0
COC(=O)c1ccc2nc(-c3ccc(OC)c(OC)c3)c(Cc3ccsc3)n2c1	2
CCOC(=O)C1=C[C@@H](C(C)C)N(S(=O)(=O)c2ccc([N+](=O)[O-])cc2)[C@H]1c1ccccc1	-3

Assay outcomes (PubChem BioAssay)
